Assay results published in PubChem BioAssay AID1063 (University of Pittsburgh Molecular Library Screening Center, 2008).
Out of some 200,000 compounds screened, about 18,000 (9%) were called active. No stated cut-off is given here; in the data, active means inhibition above about 50%; inactive means the rest. The sample as a whole holds a higher share of actives than the screen did.

test: Leishmania major promastigote growth inhibition, primary screen (AID 1063); details: Leishmania major promastigotes, resazurin fluorescence viability; at 10 µM; hits give high values;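 further: promastigotes grown with compound for 44 hours at 28 °C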

| SMILES | inhibition |
| --- | --- |
| CCOC(=O)CNC(=O)/C(=C\c1ccc(F)cc1)NC(=O)c1ccccc1 | -2.16% (inactive) |
| Fc1cc(F)c2nc(Nc3nc4c(F)cccc4s3)sc2c1 | 64.3% (active) |
| Cc1ccc(Oc2cc(NC(=O)CCCn3nc(C)c([N+](=O)[O-])c3C)cc([N+](=O)[O-])c2)cc1 | 98.4% (active) |
| CC1CN(CCOc2ccccc2[N+](=O)[O-])CC(C)O1 (stereo unspecified) | 8.57% (inactive) |
| Cn1cccc1C(C#N)c1ccccc1C#N (stereo unspecified) | 4.16% (inactive) |
| Cc1cccc(NC(=S)NCc2ccc3[nH]c4c(c3c2)CCCC4)c1 | 11.1% (inactive) |
| COc1ccc(CC(=O)NCc2nnc(SCC(=O)Nc3nccs3)n2C)cc1 | -3.12% (inactive) |
| O=C(c1ccc(F)cc1)N1CCCC(c2nc(-c3cccs3)no2)C1 (stereo unspecified) | 5.3% (inactive) |
| O=[N+]([O-])c1cccc(C2=NCCS2)c1 | -6.13% (inactive) |
| COC(=O)C1=C(C)N(C)C(=O)NC1c1ccc([N+](=O)[O-])o1 (stereo unspecified) | 15.2% (inactive) |
| CCN(CC)CCNCc1ccc(OCc2ccc(Cl)nc2)c(OC)c1 | -3.17% (inactive) |
| COC(=O)C1=C(C)NC(=O)CC1c1ccccc1OC (stereo unspecified) | -5.13% (inactive) |
| O=C(CCN1C(=O)/C(=C/c2cccs2)SC1=S)NNC(=O)c1cccc(O)c1 | -5.28% (inactive) |
| Cc1ccc(OCc2n[nH]c(=S)n2-c2ccccc2)cc1 | 0.68% (inactive) |
| COc1ccc(C(=O)O/N=C(\N)Cc2ccc(Cl)cc2Cl)cc1OC | 71.9% (active) |
| Oc1ccccc1/C=N/n1c(-c2cccs2)n[nH]c1=S | -8.08% (inactive) |
| O=C(O)c1cccc(NC(=O)c2cc(-c3cccc(Cl)c3)nc3ccccc23)c1 | -4.68% (inactive) |
| COc1ccc(C(=O)ON=C2c3ccccc3-c3ccccc32)cc1OC | -6.29% (inactive) |
| Cc1ccc(-c2cc(C(=O)N3CCc4ccccc4C3)no2)cc1 | -3.45% (inactive) |
| COc1ccc(C(=O)NC(=S)Nc2ccc(Cl)cn2)cc1OC | -4.99% (inactive) |
| O=C(CN1C(=O)c2cccc3cccc(c23)C1=O)N1CCCCC1 | 89.8% (active) |
| CCOC(=O)c1cnn(Cc2ccccc2Cl)c1N | 0.00878% (inactive) |
| CC(=O)c1ccc(NC(=O)N[C@@H](Cc2ccccc2)C(=O)O)cc1 | -5.12% (inactive) |
| Cc1nc(C)c(C(=O)N(c2ccc(C)c(C)c2)C(C(=O)NCc2ccco2)c2ccccc2)s1 (stereo unspecified) | -1.53% (inactive) |

| SMILES | inhibition |
| --- | --- |
| CCCCNC(=O)CCn1c(=S)[nH]c2cc3c(cc2c1=O)OCO3 | -1.74% (inactive) |
| CCNC(=O)CC1C(=O)N(c2ccc(OC)cc2)C(=S)N1CCc1ccncc1 (stereo unspecified) | -4.31% (inactive) |
| Cc1cc(NC(=O)CCC2COc3ccccc3O2)no1 (stereo unspecified) | -5.57% (inactive) |
| COC(=O)c1cccnc1NC(=S)NC(C)C | -3.71% (inactive) |
| Cc1ccc(-n2c(C)cc(/C=C(\C#N)C(=O)NCC3CCCO3)c2C)cc1 (stereo unspecified) | -2.28% (inactive) |
| CS(=O)(=O)N(Cc1ccc(Cl)cc1)c1ccc(C(=O)NCCSCc2ccco2)cc1 | 53.3% (active) |
| COC(=O)c1nn(-c2cccc(Cl)c2)ccc1=O | -3.04% (inactive) |
| COCCn1c(C)cc(C2=NNC(=Nc3ccc(F)cc3)SC2)c1C | -1.36% (inactive) |
| O=C(Nc1nc2ccc([N+](=O)[O-])cc2s1)c1ccc(S(=O)(=O)N2CCCc3ccccc32)cc1 | 100% (active) |
| O=C(c1cccc(F)c1)N1CCN(c2ccc([N+](=O)[O-])c(N3CCCCC3)c2)CC1 | 4.09% (inactive) |
| C=CCn1c(SCc2cc(C(=O)OC)c(C)o2)nnc1-c1ccncc1 | -5.9% (inactive) |
| COc1ccc2c(c1)cc1n2CCN=C1NN | 84.1% (active) |
| O=C(CCCN1C(=O)c2cccc3cccc(c23)C1=O)N1CCN(Cc2ccc3c(c2)OCO3)CC1 | 53.9% (active) |
| NS(=O)(=O)c1cccc(NC(=O)CSc2nc3ccccc3n2-c2ccccc2)c1 | 9.64% (inactive) |
| COc1ccc(C)cc1NC(=O)C(Sc1ccccc1)c1ccccc1 (stereo unspecified) | 3.92% (inactive) |
| O=C(CCc1ccc(S(=O)(=O)NC2CCCCC2)cc1)NCc1ccccc1 | 43.9% (inactive) |
| COc1ccc(C2CC(c3cccs3)=NN2C(=O)COC(=O)c2cc3ccccc3cc2O)cc1OC (stereo unspecified) | 58% (active) |
| CN(Cc1cccc2ncccc12)C(=O)CC1C(=O)NCCN1Cc1ccc(F)cc1 (stereo unspecified) | -8.65% (inactive) |
| CCN(C(=O)CSc1nc2ccccc2n1CC)C1CCS(=O)(=O)C1 (stereo unspecified) | -3.23% (inactive) |
| CS(=O)(=O)c1ccc2nc(NC(=O)c3ccc(Cl)nc3)sc2c1 | 3.2% (inactive) |
| COc1cccc(Nc2nnc(SCC(=O)N3CC(C)OC(C)C3)s2)c1 (stereo unspecified) | 51.2% (active) |
| O=C(CN1CCCCC1)N1c2ccccc2Sc2ccc(C(F)(F)F)cc21 | 92% (active) |
| CC(CN1CCOCC1)c1ccccc1 (stereo unspecified) | 5.49% (inactive) |
| CCN1CCN(C(=O)c2ccccc2N(C)S(=O)(=O)c2ccc(C)cc2)CC1 | -0.79% (inactive) |

| SMILES | inhibition |
| --- | --- |
| C/C(=N/NC(=O)c1ccc(NC(=O)c2ccc(F)cc2)cc1)c1ccccc1 | -6.46% (inactive) |
| Cc1ccc(-n2c(SCC(=O)N3c4ccccc4Sc4ccccc43)nnc2-c2ccncc2)cc1 | 62.6% (active) |
| N#Cc1c(N)nc2c(c1N)CC(C(F)(F)F)O2 (stereo unspecified) | 1.43% (inactive) |
| CN(C)C(=O)c1nc2ccc(Cl)cn2c1CN1CCN(c2ncccn2)CC1 | 7.72% (inactive) |
| COCCn1nnnc1C(c1ccccc1Cl)N1CCN(c2ccccc2OC)CC1 (stereo unspecified) | -0.67% (inactive) |
| CCOC(=O)CCCN1CC(O)=C(c2nc3ccccc3s2)C1=N | 17% (inactive) |
| O=C(/C=C/c1ccc(Cl)cc1)Nc1ccc(Br)cn1 | 0.77% (inactive) |
| Cc1ccc(S(=O)(=O)N(CC(=O)NN=C2CCN(C)CC2)c2ccc(F)cc2)cc1 | -0.06% (inactive) |
| Cc1ccccc1-c1n[nH]c(=S)n1C | -18.2% (inactive) |
| CCOc1ccc2nc(NCCNC(=O)C(C)(C)C)c(C)cc2c1 | 5.84% (inactive) |
| CN(C)/C=C(/C(=O)c1ccccc1)S(=O)(=O)c1ccc(Cl)cc1 | -6.81% (inactive) |
| Cc1cc(C)nc(/N=C2\NC(=O)CC(C(=O)O)N2c2ccc(Cl)cc2Cl)n1 (stereo unspecified) | -2.66% (inactive) |
| COc1cccc(Cn2cnc3c([N+](=O)[O-])c(C)c(C)cc32)c1 | 12.1% (inactive) |
| COc1ccc(CCNC(=O)CSc2nc(-c3ccc(OC)c(OC)c3)ccc2C#N)cc1 | 27.6% (inactive) |
| Oc1ccc(CNc2ccccc2O)cc1 | 98.9% (active) |
| Cc1ccccc1Nc1nc(N)nc(CSc2nnc3ccccn23)n1 | -7.89% (inactive) |
| Cc1noc(C)c1CCC(=O)O | -0.11% (inactive) |
| O=C(Nc1ccc(Br)cn1)c1ccc([N+](=O)[O-])cc1Cl | 13.7% (inactive) |
| CCN=c1sc(C(=O)Nc2ccccc2)c(C)n1CC | -3.21% (inactive) |
| O=S(=O)(c1cccc(C(F)(F)F)c1)N1CCN(c2cnccn2)CC1 | -1.36% (inactive) |
| CN(C)S(=O)(=O)Oc1ccccc1C(=O)Nc1ccccc1Cl | 3.48% (inactive) |
| CCOC(=O)C(NC(C)=O)C(=O)Nc1ccc(OC)cc1 (stereo unspecified) | -2% (inactive) |
| Cc1cc(C(C)(C)C)cc(C)c1N | 3.48% (inactive) |
| C=CCn1c(CCc2ccc(OC(C)C)cc2)n[nH]c1=S | 1.12% (inactive) |

| SMILES | inhibition |
| --- | --- |
| COc1ccc(OCC(=O)Nc2ccc(N3CCC(C)CC3)cc2)cc1 | 8.72% (inactive) |
| c1ccc2c(c1)C(=NC1CCCCC1)NC2=NC1CCCCC1 | 100% (active) |
| CCn1c(CSCc2c(Cl)cccc2Cl)n[nH]c1=S | 81.2% (active) |
| O=C(CN1CCC(O)(c2ccccc2)CC1)Nc1ccc2c(c1)OCCO2 | 3.55% (inactive) |
| C/C(=N/OC(=O)c1c(-c2c(F)cccc2Cl)noc1C)c1cnccn1 | 0.04% (inactive) |
| O=C1CC(c2c(F)cccc2Cl)C(n2cncn2)C(O)=C1C1NCCc2ccccc21 (stereo unspecified) | -6.44% (inactive) |
| CCCC1(C(=O)OC)NC(c2ccco2)C2C(=O)N(C)C(=O)C21 (stereo unspecified) | 4.05% (inactive) |
| COc1ccc(-c2nn(-c3ccccc3)cc2/C=N/Nc2ccccn2)cc1OC | 27.8% (inactive) |
| CC(C)C(NC(=O)c1ccc(Cl)cc1)C(=O)O (stereo unspecified) | 27.4% (inactive) |
| COc1cccc(C(=O)Nc2ccc(NC(=O)c3ccco3)cn2)c1 | 4.41% (inactive) |
| COc1ccccc1CNC(=O)COc1ccc(C)nc1[N+](=O)[O-] | 0.88% (inactive) |
| Cc1cc(-c2nnc(CCC(=O)NC(c3ccccc3)c3ccccc3)o2)no1 | 5.43% (inactive) |
| COc1cc(NC(=O)COc2ccccc2Cl)ccc1NC(=O)C(C)C | 1.32% (inactive) |
| COC(=O)CNC(=O)c1ccc(OC2CCN(C(=O)C3CC3)CC2)cc1 | -6.39% (inactive) |
| Cc1cccc2cc(CN(Cc3cccs3)C(=S)NCc3ccco3)c(=O)[nH]c12 | 46% (inactive) |
| CSCCC(=O)N1CCCC(CNC(=O)c2ccccc2Cl)C1 (stereo unspecified) | -3.88% (inactive) |
| CSc1ncnc2sc(C)c(C)c12 | -8.93% (inactive) |
| CCC(=O)N(Cc1cc2ccccc2[nH]c1=O)c1ccc(OC)cc1 | 11.3% (inactive) |
| O=C(CCN1C(=O)c2ccccc2C1=O)Nc1cccc(F)c1 | 89.8% (active) |
| CCOC(=O)c1c(C)[nH]c(C2=NNC(=NC(C)COC)SC2)c1C (stereo unspecified) | 8.5% (inactive) |
| COc1cccc(/C=N/NC(=O)c2[nH]nc3c2CCc2ccccc2-3)c1O | 98% (active) |
| COc1ccc(N2C(=O)C(Cc3ccccc3)NC2=S)cc1 (stereo unspecified) | -0.72% (inactive) |
| COc1ccccc1NC(=S)N1CCN(C(c2ccccc2)c2ccccc2)CC1 | 65.1% (active) |
| CCOC(=O)Cc1csc(NC(=O)C(C)(C)C)n1 | -0.74% (inactive) |
